Source: PubChem BioAssay (Sanford-Burnham Center for Chemical Genomics)
CYP2C19 act: increases human CYP2C19 enzyme activity; P33261; recombinant CYP2C19, luciferin-H EGE luminescence; active compounds read high; 0 = fully inhibited enzyme, 1 = untreated enzyme; activation factor at 5 µM; 96,000 tested, under 10 active; AID 1025;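 active = activation factor of at least 2 at 5 µM in the primary screen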;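 note: 0 = wells with 2.5 mM tranylcypromine and 1 = vehicle-only wells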
CYP2C9 act: increases human cytochrome P450 2C9 activity; activation factor at 5 µM; recombinant CYP2C9, luciferin-H conversion, luminescence; active compounds read high; factor 1 = untreated enzyme, 0 = blocked; 96,000 tested, 1.4% active; P11712; AID 1024;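 active = activation factor of 2 or more for CYP2C9 at a 5 µM dose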;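 note: 0 = sulfaphenazole-blocked wells and 1 = vehicle-only wells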
Pyk2 oligo antag: Pyk2 (human) oligomerization antagonism; Q14289; Q293 cells, Pyk2 FERM NanoBiT luminescence; active compounds read low; z-score (the deposit names both 25 µM and 10 µM); 99,000 tested, 0.83% active; AID 1347419;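 active = Z-score of -3 or lower, scaled per plate to the spread of control and sample wells; inactive = z-score above -3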;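 note: negative z-score means lost luminescence so less FERM oligomerization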
Target sequence (Q14289 whole entry, looked up): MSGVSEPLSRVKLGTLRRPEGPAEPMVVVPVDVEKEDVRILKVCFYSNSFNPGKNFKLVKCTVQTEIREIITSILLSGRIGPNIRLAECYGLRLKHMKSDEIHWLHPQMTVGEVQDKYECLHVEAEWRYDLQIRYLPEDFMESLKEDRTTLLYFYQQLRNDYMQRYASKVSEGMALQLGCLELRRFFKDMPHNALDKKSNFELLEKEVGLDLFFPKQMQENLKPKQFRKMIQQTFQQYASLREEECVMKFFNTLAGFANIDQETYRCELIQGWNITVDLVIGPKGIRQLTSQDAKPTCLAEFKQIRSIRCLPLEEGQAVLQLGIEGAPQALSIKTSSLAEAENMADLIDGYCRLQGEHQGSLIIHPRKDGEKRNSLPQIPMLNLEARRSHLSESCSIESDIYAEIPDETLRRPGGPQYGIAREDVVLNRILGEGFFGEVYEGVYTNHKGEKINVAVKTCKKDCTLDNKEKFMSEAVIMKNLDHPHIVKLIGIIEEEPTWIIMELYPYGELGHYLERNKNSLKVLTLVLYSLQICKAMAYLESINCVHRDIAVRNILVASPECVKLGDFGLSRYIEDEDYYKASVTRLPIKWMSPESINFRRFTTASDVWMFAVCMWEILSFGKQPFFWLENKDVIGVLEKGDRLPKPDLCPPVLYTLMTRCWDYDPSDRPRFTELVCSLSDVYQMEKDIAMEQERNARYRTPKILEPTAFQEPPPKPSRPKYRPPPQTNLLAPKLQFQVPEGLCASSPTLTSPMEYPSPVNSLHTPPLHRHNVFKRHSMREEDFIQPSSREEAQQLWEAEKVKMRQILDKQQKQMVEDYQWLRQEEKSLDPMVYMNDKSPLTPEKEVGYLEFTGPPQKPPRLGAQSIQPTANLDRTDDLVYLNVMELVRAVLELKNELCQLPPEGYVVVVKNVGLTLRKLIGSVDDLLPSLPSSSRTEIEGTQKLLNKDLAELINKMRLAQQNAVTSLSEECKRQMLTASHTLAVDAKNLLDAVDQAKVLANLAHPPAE
CYP2C19 inh: inhibitors of human CYP2C19; inhibition, % at 5 µM; 96,000 tested, 21% active; CYP2C19 Supersomes, luciferin-H EGE luminescence, 30 min; P33261; AID 778;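 active = CYP2C19 inhibition above a set limit at 5 µM in the primary screen, cut at about 50% in these data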;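 note: plate controls were negative control wells for no effect and 2.5 mM tranylcypromine positive control for full effect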
CYP2C9 inhib: blocks human cytochrome P450 2C9; CYP2C9 Supersomes, luciferin-H conversion, luminescence; inhibition, % at 5 µM; 96,000 tested, 20% active; AID 777;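 active = blocking of liver enzyme CYP2C9 beyond about 50% at 5 µM, limit read from the data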
Active calls of the source: *; / = not tested or not shown. Hits are enriched below; roughly 28% of the tested compounds scored in any of these assays.

SMILES | CYP2C19 act | CYP2C9 act | Pyk2 oligo antag | CYP2C19 inh | CYP2C9 inhib
CC1CCCC(C)N1C(=O)Cc1ccccc1 (stereo not drawn) | 0.2 | 0.6 | 0.36 | 76* | 41
O=C(C1CCN(S(=O)(=O)c2cccc3cccnc23)CC1)N1CCn2c1nc1ccccc12 | 0.6 | 1.4 | / | 40 | -39
O=S(=O)(N/N=C\C=C\c1ccccc1)c1ccc(Cl)cc1 | 0.6 | 0 | 1.1 | 36 | 96*
Cc1cc(C)nc(SCC(=O)NCc2ccco2)n1 | 0.8 | 1.1 | -0.12 | 18 | -12
O=C(CNS(=O)(=O)c1ccc(F)cc1)N1CCN(c2ccc(F)cc2)CC1 | 0.8 | 1 | 0.97 | 24 | 4
CC(=O)N1N=C(c2ccccc2)CC1c1cn(C)c2ccccc12 (stereo not drawn) | / | / | -1.6 | / | /
Cc1cc(NC(=O)CSc2ccccc2)no1 | 0.5 | 0.6 | -0.82 | 51* | 38
Cc1ccc(NC(=O)CNc2cccc(C)c2C)c(C)c1 | 0.4 | 0.5 | 0.91 | 64* | 52*
c1cncc(-c2noc(C34CC5CC(CC(C5)C3)C4)n2)c1 | 0.2 | 0.6 | 0.53 | 83* | 37
CCCCCCCCNc1ncnc2ccccc12 | 0.2 | 0.2 | -0.26 | 79* | 82*
O=C(CN1C(=O)NC2(CCCc3ccccc32)C1=O)N1CCN(C(=O)c2ccco2)CC1 (stereo not drawn) | 1 | 0.9 | 0.2 | 0 | 6
COc1ccccc1CNC(=O)c1ccc(NS(=O)(=O)c2c(C)noc2C)cc1 | 0.9 | 0.2 | -0.49 | 12 | 78*
COc1cc(C2C(C(=O)c3ccco3)=C(O)C(=O)N2CCc2ccccc2)ccc1O (stereo not drawn) | 0.9 | 0.5 | -0.51 | 7 | 54*
COc1ccc(OCC(=O)O/N=C(\N)Cc2ccc(Cl)cc2Cl)cc1 | 0.9 | 1 | 0.28 | 10 | 0
CC(C)(C)c1ccc(-c2conc2N)cc1 | / | / | -0.14 | / | /
CCOC(=O)c1cn[nH]c1N | 0.9 | 1 | -0.3 | 10 | 3
CCN(CC)CCNS(=O)(=O)c1ccc(OC)c(Br)c1 | 0.7 | 1.5 | -0.14 | 32 | -52
COc1ccc(OCc2nnc(SCC(=O)NCc3ccco3)o2)cc1 | 0.8 | 0.3 | 0.37 | 21 | 72*
O=C(O)CCCCCN1C(=O)CSC1=S | 0.9 | 0.8 | 0.44 | 6 | 17
CN(CC(=O)NCc1ccncc1)S(=O)(=O)c1ccc(F)cc1 | 0.1 | 0.2 | 0.33 | 91* | 82*
COc1ccc(S(=O)(=O)Nc2cc(OC)c(NC(=O)c3ccco3)cc2OC)cc1 | 0.4 | 0.1 | -1.6 | 57* | 94*
CC1(C)CC(=O)c2sc(NC(=O)c3cccs3)nc2C1 | / | / | 0.22 | / | /
Fc1ccc(NC(=S)NCCc2ccccc2)c(F)c1F | 0.2 | 0.6 | 1.6 | 83* | 45
Cc1ccc(-n2nnnc2C(Cl)(Cl)c2nnnn2-c2ccc(C)cc2)cc1 | 1.2 | 1.1 | -0.61 | -17 | -6
Cc1cc(S(=O)(=O)N2CCN(Cc3ccccc3)CC2)c(C)s1 | 0 | 0.4 | / | 99* | 62*
SMILES | CYP2C19 act | CYP2C9 act | Pyk2 oligo antag | CYP2C19 inh | CYP2C9 inhib
Cc1cc(NC(=O)c2c(F)cccc2F)n(-c2nc3ccccc3[nH]2)n1 | 0.7 | 0.5 | -1.7 | 29 | 52*
O=C(CCN1C(=O)C2C3C=CC(C3)C2C1=O)Nc1ccccn1 (stereo not drawn) | 1.1 | 1.3 | 0.58 | -8 | -26
O=C(CCNS(=O)(=O)c1cccc2nonc12)N1CCN(c2cccc(Cl)c2)CC1 | 0.3 | 0.8 | 1.2 | 68* | 15
Cc1ccc(NC(=S)/C(=C(\[O-])c2ccc(C)c([N+](=O)[O-])c2)[n+]2ccccc2)cc1C | 0.6 | 0.3 | / | 38 | 69*
COc1ccc(C2C(C(=O)N3CCN(c4ccccc4)CC3)c3ccccc3C(=O)N2C)cc1OC (stereo not drawn) | 0.7 | 0.3 | -0.37 | 35 | 73*
CC(C)(C)CC(=O)NC(=S)N1CCCCCC1 | 0.9 | 1 | 1.6 | 14 | 0
O=S(=O)(c1ccccc1Cl)N1CCCC1c1nc(-c2ccc(Cl)cc2)no1 (stereo not drawn) | 0.7 | 1.1 | 1.3 | 28 | -9
CCOC(=O)c1ccc(NC(=O)CSc2nnc(CNC(=O)c3c(F)cccc3Cl)o2)cc1 | 0.8 | 0.4 | 2 | 24 | 58*
O=C(Nc1ccc(Cl)cc1)OCCn1nnnc1C(c1ccccc1)N1CCOCC1 (stereo not drawn) | 0.7 | 0.4 | 0.33 | 35 | 65*
